According to PubChem BioAssay (NCATS):
Results filed as inconclusive are left out. Activity calls are given as the source filed them.

experiment: qHTS for identification of novel therapeutic agents for treatment of microphthalmiaassociated transcription factor (MiT) renal cell carcinoma (RCC) (AID 1963991); details: TFE3-RCC UOK109 viability, CellTiter-Glo, 48 h; active = Z-AUC below -0.8 in all three lines
Outline: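 Curves over 11 concentrations were fitted to CellTiter-Glo luminescence, scaled between empty wells (0%) and DMSO (100%) viability. Cells were UOK109, UOK124 and UOK145 TFE3-fusion RCC lines at 500/well, exposed 48 hours at 37 C.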
Potency is the fitted concentration of half-maximal effect.

Compound	Potency
O=C1NC(=O)C(c2cnc3ccccn23)=C1c1cn2c3c(cccc13)CN(C(=O)N1CCOCC1)CC2	4180 nM (active)
Cc1ccc(C(=O)N(CCCN)[C@@H](c2nc3cc(Cl)ccc3c(=O)n2Cc2ccccc2)C(C)C)cc1	1.66 nM (active)
CCC[C@H](Nc1nc(-c2ccc(NC(=O)NCC)c(OC)c2)ncc1C)c1cccnc1	37.2 nM (active)
Cc1ccc(C(=O)N(CCCN)[C@@H](c2oc3cc(Cl)ccc3c(=O)c2Cc2ccccc2)C(C)C)cc1	37200 nM (active)
CN(C)CCN(C)C(=O)c1ccc(NC(=O)Nc2ccc(-c3nc(N4CCOCC4)c4ccn(CC(F)(F)F)c4n3)cc2)cc1	1320 nM (active)
CCC(=O)N1CCN(c2ccc(-n3c(=O)ccc4cnc5ccc(-c6cnc7ccccc7c6)cc5c43)cc2C(F)(F)F)CC1	20.9 nM (active)
CC1(C)CC(=O)c2c(C(F)(F)F)nn(-c3ccc(C(N)=O)c(NC4CCC(O)CC4)c3)c2C1 (configuration not stated)	372 nM (active)
COc1ccc(-c2ccc3ncc4c(c3c2)n(-c2ccc(N3CCNCC3)c(C(F)(F)F)c2)c(=O)n4C)cn1	1480 nM (active)

same assay, conditions: TFE3-RCC UOK109 viability, CellTiter-Glo, 48 h; measured here: UOK109 Z-AUC; stronger effect = lower value

Compound	z-score
C#CCN(C)CC1=Cc2ccccc2Oc2ccccc21	-0.41
O=C1NC(=O)C(c2cnc3ccccn23)=C1c1cn2c3c(cccc13)CN(C(=O)N1CCOCC1)CC2	-1.6
Cc1ccc(C(=O)N(CCCN)[C@@H](c2nc3cc(Cl)ccc3c(=O)n2Cc2ccccc2)C(C)C)cc1	-2.23
CCC[C@H](Nc1nc(-c2ccc(NC(=O)NCC)c(OC)c2)ncc1C)c1cccnc1	-2.33
C[C@]12C=CC(=O)C=C1CC[C@@H]1[C@@H]2[C@@H](O)C[C@@]2(C)[C@@H]1CC[C@]2(O)C(=O)CO	0.748
CCCCOCCOc1nc(-c2ccc(C(=O)O)c(F)c2)sc1C	1.12
O=C(O)c1nc(=O)[nH]c(=O)[nH]1	1.29
C[C@H]1COC2=C1C(=O)C(=O)c1c2ccc2c1CCCC2(C)C	-0.0604
Cc1cn([C@@H]2C[C@@H](O)[C@H](CO)O2)c(=O)[nH]c1=O	0.973
CS(=O)(=O)c1ccc(C2=C(c3ccccc3)C(=O)OC2)cc1	0.605
Cc1ccccc1C(C(=O)NC1CCCCC1)N(C(=O)CNc1ccc(C#N)cc1)c1cccc(F)c1 (configuration not stated)	0.515
CCCCC(F)(F)[C@@]1(O)CC[C@H]2[C@H](CC(=O)[C@@H]2CCCCCCC(=O)O)O1	0.852
CC[C@H](C=C[C@@H](C)[C@H]1CC[C@H]2[C@@H]3CC=C4C[C@@H](O)CC[C@]4(C)[C@@H]3CC[C@]12C)C(C)C	0.875
Cc1cc2c(cc1C1(c3ccc(C(=O)O)cn3)CC1)C(C)(C)CCC2(C)C	1.13
CO[C@H]1O[C@@H]2O[C@@]3(C)CC[C@@H]4[C@@H](C)CC[C@@H]([C@H]1C)[C@@]24OO3	1.01
CCOC(=O)[C@@H](N)CCC(=O)N[C@@H](CSCc1ccccc1)C(=O)N[C@@H](C(=O)OCC)c1ccccc1	-0.0164
CN1C(=O)C[C@H](C(=O)N[C@@H](Cc2cnc[nH]2)C(=O)N2CCC[C@@H]2C(N)=O)NC1=O	0.71

Compound	z-score
Cc1ccc(C(=O)N(CCCN)[C@@H](c2oc3cc(Cl)ccc3c(=O)c2Cc2ccccc2)C(C)C)cc1	-1.98
CN1CCN2c3ncccc3Cc3ccccc3C2C1 (configuration not stated)	0.418
CCNC(=O)CCCC=CC[C@@H]1[C@H](C=CC(O)CCc2ccccc2)[C@@H](O)C[C@@H]1O (some centres not stated)	1.02
CCN(CCO)CCCOc1ccc2c(Nc3cc(CC(=O)Nc4cccc(F)c4)[nH]n3)ncnc2c1	0.018
CN(C)CCN(C)C(=O)c1ccc(NC(=O)Nc2ccc(-c3nc(N4CCOCC4)c4ccn(CC(F)(F)F)c4n3)cc2)cc1	-2.71
CC(C)C[C@@H](N)[C@H](O)C(=O)N[C@H](C(=O)N[C@H](C(=O)N[C@@H](CC(=O)O)C(=O)O)C(C)C)C(C)C	0.245
CCC[C@H](N[C@@H](C)C(=O)N1[C@@H]2CCCC[C@H]2C[C@H]1C(=O)O)C(=O)OCC	0.586
O=C(O)C1=CC(O)C(O)[C@H](O)C1 (some centres not stated)	1.04
COc1ccc(-c2nc3ccc(C4=NNC(=O)CC4C)cc3[nH]2)cc1 (configuration not stated)	0.403
COc1cccc(OC)c1-c1cc(C(=O)NC2(C(=O)O)C3CC4CC(C3)CC2C4)nn1-c1ccnc2cc(Cl)ccc12 (configuration not stated)	1.18
CCC(=O)N1CCN(c2ccc(-n3c(=O)ccc4cnc5ccc(-c6cnc7ccccc7c6)cc5c43)cc2C(F)(F)F)CC1	-1.38
CCCCC[C@H](O)C=C[C@H]1[C@H](O)CC(=O)[C@H]1CC=CCCCC(=O)O	1.12
C[C@H](c1ccc(F)cc1CCCC(=O)O)N(c1cc(F)ccc1F)S(=O)(=O)c1ccc(Cl)cc1	0.174
CC1(C)CC(=O)c2c(C(F)(F)F)nn(-c3ccc(C(N)=O)c(NC4CCC(O)CC4)c3)c2C1 (configuration not stated)	-1.31
COc1ccc(-c2ccc3ncc4c(c3c2)n(-c2ccc(N3CCNCC3)c(C(F)(F)F)c2)c(=O)n4C)cn1	-2.72
N#Cc1c(N(CC(=O)O)CC(=O)O)sc(C(=O)O)c1CC(=O)O	0.286
C=C1c2cccc(O)c2C(O)=C2C(=O)[C@@]3(O)C(O)=C(C(N)=O)C(=O)[C@@H](N(C)C)[C@@H]3[C@@H](O)[C@H]12	1.5
